Measurements as given in PubChem BioAssay (NCI).
The panel holds about 83,000 compounds, 20% with a hit somewhere; the sample as a whole holds those more often.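 96-well plates, one dose, 48 hours. Percent growth reported; active if below 10.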 Activity calls are given as the source filed them.

Each compound was assayed on SR leukemia (assay: NCI-60 one-dose screen, 48 h (100 = growth as untreated, 0 = no growth, -100 = all killed)). Details: 10 µM.
For `COc1ccc(-c2cc(C(=O)N=Nc3c(O)[nH]c4ccc(Br)cc34)c3ccccc3n2)cc1`, the growth was 3.37% (active).
For `CC(=O)c1ccc(Nc2nc(SCCC(C)C)nc(-c3ccc(F)cc3)c2C#N)cc1`, the growth was 64.9% (inactive).
In the case of `Clc1cccc(N/N=C/c2c[nH]c3ccccc23)n1`, the growth is reported as 13.7% (inactive).
`O=[N+]([O-])c1ccc(-c2nc(-c3ccccc3)c(-c3ccccc3)n2-c2ccc(S(=O)(=O)Nc3ncccn3)cc2)cc1` was tested, and the growth was 45% (inactive).
`O=C(CSc1nnc(-c2ccc3nc(-c4ccc(Cl)cc4)[nH]c3c2)o1)Nc1ccc(Cl)cc1` was tested, and the growth was 3.21% (active).
In the case of `CCOC(=O)c1c(CSc2ccccc2)n(C)c2cc(CN(C)C)c(O)c(CN(C)C)c12`, the growth is reported as 21.4% (inactive).
With `N#Cc1c(NC(=O)c2cccc(C(F)(F)F)c2)sc2c1CCC(O)=C2` the growth was 14.6% (inactive).
`Cc1ccc(-c2nc(Nc3ccc(S(N)(=O)=O)cc3)c3ccccc3n2)cc1` was tested, and the growth was 14.6% (inactive).
With `Cc1ccc2nc(COc3ccc(C(=O)NNC(=S)NC(=O)c4ccccc4)cc3)[nH]c2c1` the growth was 25.8% (inactive).
For `O=C(CNc1nc(-c2ccccc2)cs1)Nc1cccc([N+](=O)[O-])c1`, the growth was 2.8% (active).
For `CC(=O)Nc1ccc(-c2cn(-c3cccc(C(=O)Nc4cccc(OC(F)(F)F)c4)c3)nn2)cn1`, the growth was 97.8% (inactive).
In the case of `OCCCNc1oc(-c2ccccc2)nc1[P+](c1ccccc1)(c1ccccc1)c1ccccc1`, the growth is reported as 1.71% (active).
With `CC(C)Sc1nc(NC2CC2)c(C#N)c(-c2ccccc2)n1` the growth was 99.8% (inactive).
With `OCCNc1oc(-c2ccccc2)nc1[P+](c1ccccc1)(c1ccccc1)c1ccccc1` the growth was 1.42% (active).
`C/C(=C\c1ccc(O)cc1O)c1ccc2ccc(O)cc2[o+]1` was tested, and the growth was 20.2% (inactive).
`Cc1noc2c(Cc3ccc([N+](=O)[O-])cc3)nn(CC(=O)N/N=C/c3ccc(Cl)cc3)c(=O)c12` was tested, and the growth was 88.6% (inactive).
For `CCOC(=O)CNC(=O)CN(Cc1ccccc1)C(=O)[C@@]1(C)CCC[C@]2(C)[C@H]3CC4C(C(C)C)=C[C@]3(CC[C@H]21)[C@@H]1C(=O)CCC(=O)[C@H]41`, the growth was 8.03% (active).
`O=C(CSc1nnc(-c2c[nH]c3ccccc23)n1-c1ccccc1)c1ccc(Cl)cc1` was tested, and the growth was 92.4% (inactive).
`COc1ccc(-c2cc(C(=O)N=Nc3c(O)[nH]c4ccc(F)cc34)c3ccccc3n2)cc1` was tested, and the growth was 22.5% (inactive).
`O=C1Nc2ccc(Cl)cc2/C1=C/c1ccc(OCc2ccccn2)cc1` was tested, and the growth was 54.9% (inactive).
In the case of `Cc1noc2c(Cc3ccccc3)nn(CC(=O)N/N=C/c3ccc(Cl)cc3)c(=O)c12`, the growth is reported as 104% (inactive).
With `COc1ccc2[nH]c(=O)c(CSc3cccc(N)c3)cc2c1` the growth was 39.1% (inactive).
For `COc1ccc(C(=O)/C=C/c2cc(F)cc(C(F)(F)F)c2)cc1S(N)(=O)=O`, the growth was 3.04% (active).
`Nc1cc(-c2cccc(C(=O)NCc3ccc4c(c3)OCO4)c2)ccn1` was tested, and the growth was 76.1% (inactive).
With `Cc1ccc(/C(N)=N/c2sc(-c3ccccc3)nc2-c2ccccc2)cc1` the growth was 63.1% (inactive).
`CN(C(=O)c1ccc(C(C)(C)C)cc1)c1sc2c(c1C#N)CCC(=O)C2` was tested, and the growth was 13.7% (inactive).
In the case of `O=C(NO)c1ccc(CNC(=O)[C@H]2Cc3c([nH]c4ccccc34)[C@H](c3ccccc3)N2)cc1`, the growth is reported as 23.8% (inactive).
In the case of `COc1ccc2cc([C@H](C)C(=O)NCc3ccccc3)ccc2c1`, the growth is reported as 29.8% (inactive).
For `Cc1noc2c(Cc3ccccc3)nn(CC(=O)N/N=C/c3ccc(F)cc3)c(=O)c12`, the growth was 102% (inactive).
For `COc1cnc2c(c1)C(=O)c1c-2n(CCCNCCO)c(=O)c2cc(OC)c(OC)cc12`, the growth was 5.85% (active).
For `CN1CCc2c(sc3ncnc(N/N=C/c4cn(-c5ccccc5)nc4-c4ccc(Cl)cc4)c23)C1`, the growth was 8.8% (active).
`N#Cc1c(NC(=O)c2ccc(C(F)(F)F)cc2C(F)(F)F)sc2c1CCC(=O)C2` was tested, and the growth was -11.3% (active).
With `O=C1N/C(=N\c2nccs2)S/C1=C\c1cccs1` the growth was 16.4% (inactive).
With `CC(=O)c1ccc(Nc2nc(SC(C)C)nc(-c3ccccc3)c2C#N)cc1` the growth was 70% (inactive).
For `O=C(CNc1nc(-c2ccccc2)cs1)Nc1ccc([N+](=O)[O-])cc1Cl`, the growth was 16.7% (inactive).
In the case of `O=C(NO)c1ccc(Cn2ccc3c(Nc4ccccc4)ncnc32)cc1`, the growth is reported as 11.9% (inactive).
In the case of `O=C(NO)c1ccc(CN2CCN(c3nc(-c4ccccc4)c4ccccc4n3)CC2)cc1`, the growth is reported as 8.6% (active).

These compounds were tested on RPMI-8226 leukemia in the same assay as above. Details: 10 µM.
In the case of `COc1ccc(-c2cc(C(=O)N=Nc3c(O)[nH]c4ccc(Br)cc34)c3ccccc3n2)cc1`, the growth is reported as 38.7% (inactive).
For `CC(=O)c1ccc(Nc2nc(SCCC(C)C)nc(-c3ccc(F)cc3)c2C#N)cc1`, the growth was 81.7% (inactive).
In the case of `Clc1cccc(N/N=C/c2c[nH]c3ccccc23)n1`, the growth is reported as 4.05% (active).
For `O=[N+]([O-])c1ccc(-c2nc(-c3ccccc3)c(-c3ccccc3)n2-c2ccc(S(=O)(=O)Nc3ncccn3)cc2)cc1`, the growth was 33% (inactive).
For `O=C(CSc1nnc(-c2ccc3nc(-c4ccc(Cl)cc4)[nH]c3c2)o1)Nc1ccc(Cl)cc1`, the growth was 0.0065% (active).
In the case of `CCOC(=O)c1c(CSc2ccccc2)n(C)c2cc(CN(C)C)c(O)c(CN(C)C)c12`, the growth is reported as 28.5% (inactive).
In the case of `N#Cc1c(NC(=O)c2cccc(C(F)(F)F)c2)sc2c1CCC(O)=C2`, the growth is reported as 25% (inactive).
With `Cc1ccc(-c2nc(Nc3ccc(S(N)(=O)=O)cc3)c3ccccc3n2)cc1` the growth was 29.2% (inactive).
`Cc1ccc2nc(COc3ccc(C(=O)NNC(=S)NC(=O)c4ccccc4)cc3)[nH]c2c1` was tested, and the growth was 64.9% (inactive).
With `O=C(CNc1nc(-c2ccccc2)cs1)Nc1cccc([N+](=O)[O-])c1` the growth was -18% (active).
`CC(=O)Nc1ccc(-c2cn(-c3cccc(C(=O)Nc4cccc(OC(F)(F)F)c4)c3)nn2)cn1` was tested, and the growth was 96% (inactive).
In the case of `OCCCNc1oc(-c2ccccc2)nc1[P+](c1ccccc1)(c1ccccc1)c1ccccc1`, the growth is reported as 4.55% (active).
With `CC(C)Sc1nc(NC2CC2)c(C#N)c(-c2ccccc2)n1` the growth was 94.2% (inactive).
In the case of `OCCNc1oc(-c2ccccc2)nc1[P+](c1ccccc1)(c1ccccc1)c1ccccc1`, the growth is reported as 3.91% (active).
For `C/C(=C\c1ccc(O)cc1O)c1ccc2ccc(O)cc2[o+]1`, the growth was 65.7% (inactive).
For `Cc1noc2c(Cc3ccc([N+](=O)[O-])cc3)nn(CC(=O)N/N=C/c3ccc(Cl)cc3)c(=O)c12`, the growth was 84.7% (inactive).
`CCOC(=O)CNC(=O)CN(Cc1ccccc1)C(=O)[C@@]1(C)CCC[C@]2(C)[C@H]3CC4C(C(C)C)=C[C@]3(CC[C@H]21)[C@@H]1C(=O)CCC(=O)[C@H]41` was tested, and the growth was 19.8% (inactive).
In the case of `O=C(CSc1nnc(-c2c[nH]c3ccccc23)n1-c1ccccc1)c1ccc(Cl)cc1`, the growth is reported as 83.2% (inactive).
In the case of `COc1ccc(-c2cc(C(=O)N=Nc3c(O)[nH]c4ccc(F)cc34)c3ccccc3n2)cc1`, the growth is reported as 72.2% (inactive).
For `O=C1Nc2ccc(Cl)cc2/C1=C/c1ccc(OCc2ccccn2)cc1`, the growth was 73.9% (inactive).
With `Cc1noc2c(Cc3ccccc3)nn(CC(=O)N/N=C/c3ccc(Cl)cc3)c(=O)c12` the growth was 75.5% (inactive).
In the case of `COc1ccc2[nH]c(=O)c(CSc3cccc(N)c3)cc2c1`, the growth is reported as 44.8% (inactive).
With `COc1ccc(C(=O)/C=C/c2cc(F)cc(C(F)(F)F)c2)cc1S(N)(=O)=O` the growth was 2.99% (active).
For `Nc1cc(-c2cccc(C(=O)NCc3ccc4c(c3)OCO4)c2)ccn1`, the growth was 80.6% (inactive).
`Cc1ccc(/C(N)=N/c2sc(-c3ccccc3)nc2-c2ccccc2)cc1` was tested, and the growth was 59.9% (inactive).
With `CN(C(=O)c1ccc(C(C)(C)C)cc1)c1sc2c(c1C#N)CCC(=O)C2` the growth was 9.38% (active).
`O=C(NO)c1ccc(CNC(=O)[C@H]2Cc3c([nH]c4ccccc34)[C@H](c3ccccc3)N2)cc1` was tested, and the growth was 15.1% (inactive).
`COc1ccc2cc([C@H](C)C(=O)NCc3ccccc3)ccc2c1` was tested, and the growth was 25.1% (inactive).
For `Cc1noc2c(Cc3ccccc3)nn(CC(=O)N/N=C/c3ccc(F)cc3)c(=O)c12`, the growth was 83.7% (inactive).
For `COc1cnc2c(c1)C(=O)c1c-2n(CCCNCCO)c(=O)c2cc(OC)c(OC)cc12`, the growth was 4.21% (active).
For `CN1CCc2c(sc3ncnc(N/N=C/c4cn(-c5ccccc5)nc4-c4ccc(Cl)cc4)c23)C1`, the growth was 23.7% (inactive).
With `N#Cc1c(NC(=O)c2ccc(C(F)(F)F)cc2C(F)(F)F)sc2c1CCC(=O)C2` the growth was 2.53% (active).
`O=C1N/C(=N\c2nccs2)S/C1=C\c1cccs1` was tested, and the growth was 19.5% (inactive).
With `CC(=O)c1ccc(Nc2nc(SC(C)C)nc(-c3ccccc3)c2C#N)cc1` the growth was 90.3% (inactive).
In the case of `O=C(CNc1nc(-c2ccccc2)cs1)Nc1ccc([N+](=O)[O-])cc1Cl`, the growth is reported as 15.5% (inactive).
For `O=C(NO)c1ccc(Cn2ccc3c(Nc4ccccc4)ncnc32)cc1`, the growth was 20.3% (inactive).
With `O=C(NO)c1ccc(CN2CCN(c3nc(-c4ccccc4)c4ccccc4n3)CC2)cc1` the growth was 24.5% (inactive).
